# Bioassay records: PubChem, The Scripps Research Institute Molecular Screening Center
# PAFAH1B3 FP inh: PAFAH1B3 (human) inhibition; AID 492972; inhibition, % at 3.39 µM; recombinant PAFAH1B3, FP-rhodamine probe, fluorescence polarization; hit rate 0.28% among 340,000;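 active = inhibition above the screen-wide average of all tested compounds plus 3 SD, cut at about 25% in these data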;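 also: 0% = enzyme with DMSO only and 100% = wells lacking PAFAH1B3 protein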
# pPAFAH FP inh: inhibitors of human plasma PAF acetylhydrolase (pPAFAH); Q13093; recombinant pPAFAH, FP-rhodamine probe fluorescence polarization; inhibition, % at 3.39 µM; hit rate 1.5% among 330,000; AID 463082;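 active = inhibition above the mean inhibition across the screen plus 3 SD, cut at about 25% in these data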;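 also: inhibitors block binding of the rhodamine activity-based probe so polarization drops; 0% = enzyme with DMSO and 100% = wells lacking pPAFAH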
# Target sequence (Q13093 whole entry, looked up): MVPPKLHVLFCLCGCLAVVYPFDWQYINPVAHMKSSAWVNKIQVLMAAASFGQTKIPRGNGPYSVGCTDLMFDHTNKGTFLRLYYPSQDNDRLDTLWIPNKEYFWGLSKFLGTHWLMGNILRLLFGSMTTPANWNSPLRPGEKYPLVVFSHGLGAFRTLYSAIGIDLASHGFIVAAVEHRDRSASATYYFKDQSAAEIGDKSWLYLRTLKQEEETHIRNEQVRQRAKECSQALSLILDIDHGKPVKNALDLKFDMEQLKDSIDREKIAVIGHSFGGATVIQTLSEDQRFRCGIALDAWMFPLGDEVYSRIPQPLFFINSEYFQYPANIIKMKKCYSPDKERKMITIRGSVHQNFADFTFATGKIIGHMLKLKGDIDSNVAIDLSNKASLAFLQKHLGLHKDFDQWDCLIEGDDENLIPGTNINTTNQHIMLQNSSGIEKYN
# PAFAH1B2 FP inh: PAFAH1B2 (human) inhibition. P68402. recombinant PAFAH1B2, FP-rhodamine activity probe, fluorescence polarization. inhibition, % at 3.39 µM. hit rate 1.2% among 340,000. AID 492953;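 active = inhibition above the mean of all tested compounds plus 3 SD, cut at about 24% in these data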;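 also: 0% = enzyme with DMSO and 100% = wells lacking PAFAH1B2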
# Fam108B counter: blocks mouse Fam108B hydrolase in RBBP9 counter-screen | inhibition, % at 9.51 µM | hit rate 0.33% among 300,000 | recombinant Fam108B, FP-Rh probe fluorescence polarization;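 active = inhibition above the screen mean inhibition plus 3 SD, computed separately per campaign, cut at about 18% in these data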;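 also: inhibitors lower polarization as less probe binds the enzyme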
# PME-1 primary: PME-1 (human) inhibition | Q9Y570 | recombinant PME-1, FP-Rh probe fluorescence polarization | inhibition, % at 5.9 µM | hit rate 0.53% among 320,000;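 active = inhibition above the campaign mean of all compounds plus 3 SD, cut at about 26% in these data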;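 also: competitive labeling of PME-1 active site by serine hydrolase directed probe; 0% = PME-1 with DMSO and 100% = wells lacking PME-1 enzyme; inhibitors block probe labeling so polarization falls and inhibition rises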
# PAFAH2 FP inh: PAFAH2 (human) inhibition; Q99487; recombinant PAFAH2, FP-rhodamine activity probe, fluorescence polarization; inhibition, % at 3.39 µM; hit rate 0.99% among 340,000; AID 492956;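 active = inhibition above the mean over all tested compounds plus 3 SD, cut at about 30% in these data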;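 also: inhibitors block probe labeling of enzyme so polarization drops; 0% = enzyme with DMSO and 100% = wells lacking PAFAH2 protein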
# Starred values were filed as active, the others as inactive; · = no result shown. Most compounds without a hit are left out; they make up all but 2.8% or so of the library.
SMILES,PAFAH1B3 FP inh,pPAFAH FP inh,PAFAH1B2 FP inh,Fam108B counter,PME-1 primary,PAFAH2 FP inh
Cc1cc(SCc2cccc(Cl)c2)nc(=O)[nH]1,8,6,2,-9,7,7
COc1cccc(OC)c1C(=O)OCC(=O)NCCCc1ccccc1,-3,6,9,-4,3,2
Cc1ccc(S(=O)(=O)N/N=C/c2c(F)cccc2Cl)cc1,3,-5,-1,1,-11,8
CC(=O)NC(=S)Nc1ccc(S(=O)(=O)Nc2ncccn2)cc1,3,-1,4,-1,9,-4
CC(C)CCNC(=O)c1ccc2nc[nH]c2c1,5,2,1,3,-5,0
Cn1nnnc1SCC(=O)Nc1cccc(S(=O)(=O)N2CCCC2)c1,5,-2,6,1,2,0
O=C(CN(Cc1ccco1)Cc1cccs1)N1CCN(S(=O)(=O)c2cccc(F)c2)CC1,4,3,26*,·,1,0
COc1ccc(Nc2nc(Nc3ccc(OC)cc3)nc(SC3=NCCS3)n2)cc1,7,34*,1,5,20,6
CC(=O)Nc1cccc(NC(=O)CSc2nc(=O)n(CCN3CCOCC3)c3c2CCCC3)c1,11,2,5,-1,-2,-4
CC(C)(CNC(=O)c1cccc(F)c1)CNC(=O)c1cccc(F)c1,5,-2,8,2,-1,7
Cc1ccc(-c2nnc(COC(=O)c3ccco3)o2)cc1,3,2,9,0,3,12
CCC(Oc1ccccc1)C(=O)Nc1nnc(S(=O)(=O)Nc2ccccc2)s1 (stereo not drawn),0,33*,8,-2,-1,1
CCOC(=O)C1CC2=C(CCCC2=O)N(Cc2ccccc2)C1=O (stereo not drawn),8,·,5,·,·,6
Cc1oc2c(O)c(O)ccc2c(=O)c1-c1ccc(Cl)cc1,22,30*,5,5,-5,23
COc1cc(NC(=O)CN(c2cc(C)cc(C)c2)S(=O)(=O)c2c(C)[nH]c(=O)[nH]c2=O)cc(OC)c1,6,25*,3,0,-4,1
Cc1ccc(S(=O)(=O)N2CCN(C(=O)N(c3ccccc3)c3ccccc3)CC2)cc1,3,4,26*,-4,5,12
O=C1NCCOC(=O)[C@H](Cc2ccc(F)cc2)C/C=C\C[C@@H]1CC(=O)N(CCO)Cc1ccccc1,4,3,13,·,·,4
CCc1nc(Nc2ccc3c(c2)OCO3)c2oc3ccccc3c2n1,1,12,4,3,31*,8
O=C1N(c2ccccc2)C(c2ccccc2)C12CCCCC2 (stereo not drawn),10,0,32*,·,·,0
COc1cc(/C=C2\SC(=S)N(CCCCC(=O)O)C2=O)ccc1OS(=O)(=O)c1ccc(C)cc1,3,13,30*,0,1,9
C[C@H](CO)N1C[C@H](C)[C@H](CN(C)C)Oc2ccc(NS(=O)(=O)c3ccc(F)cc3)cc2CC1=O,0,17,4,·,·,1
O=C(CNC(=O)C1CCCCC1)OCC(=O)c1ccc(Cl)s1,10,6,2,-1,0,1
O=C1NN(c2ccccc2)C(=O)/C1=C/c1ccc(Sc2ccc(Cl)cc2)o1,5,23,29*,2,2,13
Cc1ccc(F)cc1NC(=O)/C=C/c1ccc(S(=O)(=O)N2CCOCC2)cc1,6,3,1,·,·,-5
CCOC(=O)NC(=O)CSc1nc(-c2ccc(C)c(C)c2)cn1-c1ccccc1,0,32*,3,1,2,3
SMILES,PAFAH1B3 FP inh,pPAFAH FP inh,PAFAH1B2 FP inh,Fam108B counter,PME-1 primary,PAFAH2 FP inh
CN(Cc1ccccc1)C(=O)COC(=O)C12CC3CC(CC(Br)(C3)C1)C2,10,2,42*,·,·,-18
COc1ccccc1NC(=O)CSc1nnnn1C1CCCCC1,10,-1,1,0,-2,-10
CC(C)N=c1scc(-c2cccs2)n1/N=C/c1ccc(O)c(O)c1O,5,68*,0,-10,14,1
COc1ccc(-c2sc3ccc(N4CCOCC4)cc3c2C#Cc2ccsc2)cc1,-2,28*,-1,·,·,4
Oc1ccc(Nc2nc(-c3ccccc3)nc3ccccc23)cc1,17,21,-3,16,14,3
Cc1ccc(NC(=O)CSCC(=O)OC(C)C(=O)Nc2ccccc2C)cc1 (stereo not drawn),6,·,-4,·,·,6
CCCCCCCCCS(=O)(=O)N/N=C/c1cccc([N+](=O)[O-])c1,11,21,28*,4,1,18
CCc1cccc2c(/C=N/NC(=O)c3cccc(S(=O)(=O)Nc4ccccc4Cl)c3)c[nH]c12,31*,27*,26*,13,19,4
CN(C)c1ccc(C(=O)OCC(=O)NCCCc2ccccc2)cc1,-3,33*,6,-2,7,85*
COc1cc(OC)c(NC(=O)c2csc(C)c2)cc1Cl,11,-2,4,5,3,1
O=C1OC(C(=O)Nc2ccccc2)Cc2ccccc21 (stereo not drawn),6,25*,2,6,-1,49*
O=C(Nc1ccccc1)OCCOc1ccc(Br)cc1,9,·,12,·,·,3
COc1ccc(Cl)cc1NC(=O)CN1CCC(n2nnc3ccccc32)CC1,4,25*,1,2,2,-5
O=C(NCC(c1ccco1)N1CCCCC1)c1ccc(COc2ccc(Cl)cc2)cc1 (stereo not drawn),6,·,31*,·,·,-4
O=C(c1ccc(CS(=O)Cc2ccc(Cl)cc2)o1)N1CCN(c2cccc(Cl)c2)CC1 (stereo not drawn),-4,26*,4,2,4,6
COc1ccc(-c2nc(-c3ccccn3)ncc2S(C)(=O)=O)cc1,6,-1,-2,-1,-1,9
CCc1ccc[n+](-c2[nH]c(=O)sc2/C=N/N=C(\[O-])CCn2c3ccccc3c3ccccc32)c1,1,10,2,3,4,8
S=C(NC1CCCCCC1)NC1CCCC1,7,-2,7,-1,-1,-2
Cc1nn(C)c(C)c1CCC(=O)N1CCCC(N2CCN(c3ccc(F)cc3)CC2)C1 (stereo not drawn),-3,-5,6,3,-2,1
CCOC(=O)c1sc(NC(=O)CSc2nnc(C)s2)c(C(=O)OCC)c1C,0,0,5,-4,-10,-1
CC(=O)c1ccc(NS(=O)(=O)c2ccc3c(c2)N(C(C)=O)CCO3)cc1,-2,1,2,-2,5,7
CCC1=NN2C(=N)/C(=C\c3cccn3-c3ccc(Cl)cc3)C(=O)N=C2S1,1,3,42*,-2,-3,5
Cc1c(C(=O)O)cccc1-c1ccc(/C=N/n2cnnc2)o1,6,5,3,1,0,7
